BAZ2B block – qHTS Assay for Inhibitors of BAZ2B; Bromodomain adjacent to zinc finger domain protein 2B (Homo sapiens), Q9UIF8; 360,000 compounds, 4.4% hits; AlphaScreen BAZ2B-H3K14Ac peptide displacement; Potency, µM (titrated, usually from 114 µM), inactives show at the highest dose activity change, negative = inhibition, usual class: inhibitors; AID 504333, 2011; note: % is set by controls: 0 for no effect and ±100 for the full control effect; nearly all actives have a fitted effect of over 60% in size
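Inhibition is scored as reduced AlphaScreen emission. The BAZ2B/b-H3(5-23)K14Ac complex (50 nM each) in PBS pH 7.4, 0.01% Tween-20 meets compound (up to 110 uM) for 30 min at RT before bead addition.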
JMJD2A Tudor – qHTS Assay for Inhibitors of JMJD2A-Tudor Domain. AlphaScreen JMJD2A-Tudor / H3K4me3 peptide binding. AID 504339, 2011. 390,000 compounds, 4.4% hits. Lysine-specific demethylase 4A (Homo sapiens), O75164. Potency, µM (titrated, usually from 114 µM), without a hit: top-dose activity change, negative = inhibition, usual class: inhibitors; note: % is set by controls: 0 for no effect and ±100 for the full control effect; nearly all actives have a fitted effect of over 50% in size
Target sequence (O75164 whole entry, looked up, the tested form may be a part): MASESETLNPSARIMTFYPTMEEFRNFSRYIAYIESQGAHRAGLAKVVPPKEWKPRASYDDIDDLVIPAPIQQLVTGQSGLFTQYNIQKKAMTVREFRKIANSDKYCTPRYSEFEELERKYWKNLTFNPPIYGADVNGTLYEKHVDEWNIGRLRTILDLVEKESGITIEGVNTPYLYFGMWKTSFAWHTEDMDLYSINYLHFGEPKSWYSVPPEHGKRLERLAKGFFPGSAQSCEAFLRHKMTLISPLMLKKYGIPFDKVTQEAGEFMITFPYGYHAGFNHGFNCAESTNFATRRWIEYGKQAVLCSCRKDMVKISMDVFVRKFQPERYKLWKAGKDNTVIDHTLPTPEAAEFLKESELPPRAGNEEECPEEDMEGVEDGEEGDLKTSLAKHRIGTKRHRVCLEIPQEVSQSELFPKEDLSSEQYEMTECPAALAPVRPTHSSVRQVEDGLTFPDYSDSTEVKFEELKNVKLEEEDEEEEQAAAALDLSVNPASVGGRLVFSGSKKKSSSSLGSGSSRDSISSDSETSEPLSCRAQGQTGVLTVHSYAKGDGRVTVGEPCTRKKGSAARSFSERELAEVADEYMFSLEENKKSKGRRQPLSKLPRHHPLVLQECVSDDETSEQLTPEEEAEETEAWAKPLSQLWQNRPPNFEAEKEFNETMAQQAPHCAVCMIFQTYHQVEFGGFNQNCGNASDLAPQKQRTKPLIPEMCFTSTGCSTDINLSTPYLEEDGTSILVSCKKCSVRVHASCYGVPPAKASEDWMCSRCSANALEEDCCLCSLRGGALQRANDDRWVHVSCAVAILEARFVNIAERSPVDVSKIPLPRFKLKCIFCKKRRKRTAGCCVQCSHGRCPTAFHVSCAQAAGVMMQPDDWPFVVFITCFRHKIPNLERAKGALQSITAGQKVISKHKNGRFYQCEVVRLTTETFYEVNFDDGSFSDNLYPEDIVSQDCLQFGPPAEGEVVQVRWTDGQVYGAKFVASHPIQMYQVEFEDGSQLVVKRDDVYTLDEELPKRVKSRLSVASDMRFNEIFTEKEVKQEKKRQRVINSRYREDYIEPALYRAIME
GLS inhibitor – qHTS for Inhibitors of Glutaminase (GLS) | Glutaminase kidney isoform, mitochondrial (Homo sapiens), O94925 | GLS enzymatic activity, qHTS titration | Potency, µM (top dose mostly 45.5 µM), for inactives: top-dose activity change, negative = inhibition, usual class: inhibitors | 410,000 compounds, 0.21% hits; note: % is set by controls: 0 for no effect and ±100 for the full control effect
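hKGA in 45 mM KH2PO4 (pH 8.2), 0.02% Tween-20 with compound, then 1mM L-Glutamine (stock as added) plus glutamate oxidase/HRP/Amplex red coupling mix. Fluorescence read initially and after 30 min at RT; signal change reflects glutamate formation.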
G9a inh – qHTS Assay for Inhibitors of Histone Lysine Methyltransferase G9a; Histone-lysine N-methyltransferase EHMT2 (Homo sapiens), Q96KQ7; G9a H3K9 monomethylation, AlphaScreen, 2 h; Potency, µM (doses to about 102 µM), for inactives: top-dose activity, negative = inhibition, most hits filed as inhibitors; 350,000 compounds, 8.8% hits; AID 504332, 2011; note: % is set by controls: 0 for no effect and ±100 for the full control effect; nearly all actives have a fitted effect of over 75% in size
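AlphaScreen detection with an anti-monomethyl H3K9 antibody quantified product after a 2 h room-temperature reaction containing 500 nM biotinylated H3K9 peptide, 20 µM SAM and 20 nM enzyme, which had been preincubated 15 min with compound.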
HP1b chromo inh – HTS for Inhibitors of HP1-beta Chromodomain Interactions with Methylated Histone Tails | Chromobox protein homolog 1 (Homo sapiens), P83916 | AlphaScreen HP1-beta / biotin-H3K9me3 peptide binding | Potency, µM (series often up to 114 µM), without a hit: at the top dose activity change, negative = inhibition, most hits filed as inhibitors | 390,000 compounds, 0.56% hits; note: nearly all actives have a fitted effect of over 70% in size
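AlphaScreen: HP1-beta (50 nM) preformed 30 min with biotin-H3(1-18)K9me3 peptide (50 nM) in PBS pH 7.4, 0.01% Tween-20. Compound added for 30 min at RT, then streptavidin donor/nickel chelate acceptor beads (10 ug/mL) for 30 min.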
* = called active by the depositor; u = inconclusive; x = no result shown; ! = not confirmed by another sample; [ ] = remark or other dose. Rows were chosen to be rich in hits. Some 10% of all compounds tested hit in one or more screens of this group. Calls come from the whole dose curve; as a rule, active = well fitted curve in the direction sought with a large enough effect; inconclusive = small, poorly fitted or top-dose-only effect, or another doubt; inactive = no such curve, though single readings can be large; an effect the other way counts as inactive or inconclusive. Potency is the fitted concentration of half-maximal effect.

SMILES | BAZ2B block | JMJD2A Tudor | GLS inhibitor | G9a inh | HP1b chromo inh
CC[n+]1c(/C=C(/C)SC)sc2ccccc21 | u | -15% | -15% | 45µM* | 42%
COc1ccc(NC(=O)C2C3CCC(C3)C2C(=O)O)cc1OC (stereo not given) | 9% | 3% | 2% | -32%[12.7 µM] | 26%
N=C1S/C(=C\c2ccco2)C(=O)N1c1nccs1 | u | -32% | 4% | 35µM* | 13%
CCCC(NC(=S)NCC1CCCO1)C12CC3CC(CC(C3)C1)C2 (stereo not given) | -6% | u | 3% | 13µM* | 13%
Cc1onc(-c2ccccc2Cl)c1C(=O)Nc1nnc(C(C)C)s1 | 6% | -23% | 0% | 50µM* | 23%
Nc1cc(-c2ccccc2)nn1S(=O)(=O)c1ccc(Br)cc1 | -7% | -30% | 9% | 50µM* | 32%
c1cc2c3c(cccc3c1)NN=N2 | x | u | 16% | x | u
Cn1cccc1Cc1nnc(SCC(=O)NCc2ccc(F)cc2)n1-c1ccc(F)cc1 | u | -29% | 10% | 50µM* | 16%
Cc1c(N2C(=O)CSC23C(=O)Nc2ccccc23)c(=O)n(-c2ccccc2)n1C (stereo not given) | 0% | -12% | 1% | 0%[59 µM] | 17%
O=c1[nH]nc(Cc2ccccc2)c2ccccc12 | 7% | -4% | -12% | -4%[59 µM] | 20%
O=C(NCCCN1CCOCC1)c1cc2c(=O)[nH]c3ccccc3c2s1 | 4% | -16% | -13% | 26%[59 µM] | 9%
CCCCn1nnnc1C1(C)CCC(=O)N1CCc1c[nH]c2ccccc12 (stereo not given) | x | x | 2% | x | x
COC(=O)Oc1ccc(/C=N/NC(=O)CSCc2ccc(Cl)cc2)cc1OC | -10% | -34% | 0% | 8%[59 µM] | 28%
COc1ccccc1CNC(=O)N1CCN(c2ccccc2)CC1 | -14% | -20% | -1% | u | 11%
S=c1[nH]nc(-c2ccc(Br)cc2)n1Cc1ccccc1 | u | u | u | 10µM* | -21%[57 µM]
COc1ccc(NC(=O)c2ccccc2[N+](=O)[O-])cc1 | 3% | -8% | -14% | 19%[59 µM] | 30%
CC(C)N1CCc2[nH]c(=S)[nH]c(=O)c2C1 | 16% | u | -5% | 40µM* | 1%
CC(C)(C)c1ccc(S(=O)(=O)NC(=O)C2(C)CCN2C(=O)CC2CCCC2)cc1 (stereo not given) | x | x | -13% | x | x
Cc1ccc(CNC(=O)CCc2cn(Cc3ccc(C)cc3)c3ccccc23)cc1 | -14% | -7% | -2% | 4%[59 µM] | 33%
O=[N+]([O-])c1cc(CN2CCCCCC2)ccc1O | -23% | -12% | 1% | 14% | 46%
O=C(O)c1cccc(NC(=O)c2ccc3c(c2)C(=O)N(C2CCCCC2)C3=O)c1 | 5% | -17% | -22% | 106% | 23%
Cc1ccc(S(=O)(=O)N2CCC(C(=O)OC(C)C(=O)N3CCOCC3)CC2)cc1 (stereo not given) | 9% | u | 0% | -22% | 26%
Cn1c(=O)n(Cc2ccccc2Cl)c(=O)c2c1[nH]c(=S)n2C | u | 13µM* | 14µM* | 1.3µM* | u
O[C@H]1C[C@H](c2ccc(Cl)cc2)N(CC2CCCCC2)C[C@@H]1n1cc(-c2ccc(F)cc2)nn1 | x | x | -9% | x | x
Cc1ccc(CNC(=O)COC(=O)CSc2ccc(Br)cc2C)cc1 | 30% | 3% | -1% | 15% | 51%
SMILES | BAZ2B block | JMJD2A Tudor | GLS inhibitor | G9a inh | HP1b chromo inh
CCCCN(CC)CCCNC(=S)Nc1ccc2nc(N3CCN(C)CC3)cc(C)c2c1 | -25% | -17% | -7% | 40µM* | 18%
COc1ccccc1-c1nc2s/c(=C\c3cccs3)c(=O)n2n1 | -33% | -5%[11.4 µM] | -2% | 2.8µM* | -38%
COc1ccc(NCC(=O)N/N=C/C=C\c2ccccc2)cc1 | u | u | 4% | 28µM* | -11%
O=c1c(O[C@@H]2O[C@H](CO)[C@@H](O)[C@H](O)[C@H]2O)c(-c2ccc(O)c(O)c2)oc2cc(O)cc(O)c12 | -28% | x | x | 8.9µM* | x
Cc1cccc2cc(CN(CC3CCCO3)C(=O)c3ccco3)c(=O)[nH]c12 (stereo not given) | -29% | -6% | -8% | 50µM* | 36%
CCc1ccc(NC(=O)CCS(=O)(=O)c2cccc3nsnc23)cc1 | -7% | -18% | 5% | 40µM* | 9%
O=C(CC1C(=O)NCCN1Cc1cccc(Oc2ccccc2)c1)NCCc1cnccn1 (stereo not given) | -10% | -25% | 3% | x | 42%
O=C(CN1CCN(c2ccc([N+](=O)[O-])cc2)CC1)c1ccccc1 | -26% | u | 2% | 7.1µM* | -4%
O=C(NN=C(c1ccccc1)c1ccccn1)c1ccccc1 | x | u | 13% | x | 11%
Cc1ccc2cn[nH]c2c1N | -19% | -15% | 16% | u | 14%
CCOC(=O)/C(=N/Nc1ccc(OC)cc1)N1CCCc2ccccc21 | 28µM* | u | u | 22µM* | 71µM*
COc1cc(S(=O)(=O)NCc2ccncc2)c(OC)cc1C | -19% | -13% | 7% | 5% | -10%
COc1cccc(C2C(C(=O)c3cc4cccc(OC)c4o3)=C(O)C(=O)N2c2cc(C)on2)c1OC (stereo not given) | -29% | u | 22% | 7%[12.7 µM] | -11%
Cn1c(=O)c2ncn(CC(=O)Nc3ccc(N4CCOCC4)cc3)c2n(C)c1=O | -4% | -6% | 49% | 14µM* | 12%
O=C(O)c1ccc(S(=O)(=O)NCc2cccnc2)cc1 | -16% | 6% | 2% | 14% | 19%
CCOc1ccc(N2C(=O)CC(Sc3n[nH]c(-c4ccccc4)n3)C2=O)cc1 (stereo not given) | -11% | 4.5µM* | -9% | -16%[0.501 µM] | u
Cc1sc2ncnc(N(C)CCc3ccccn3)c2c1C | 25µM* | 1.4µM* | 37% | -140%[59 µM] | 18µM*

Screening results from PubChem BioAssay.
